HT1080 IDH1KD tx: kills HT-1080 cells with IDH1 knockdown; HT-1080 IDH1 knockdown viability, ATP luminescence, 48 h; Potency, µM (top dose mostly 46.1 µM), without a hit: top-dose activity, negative = toxicity, actives largely listed as cytotoxic; 360,000 tested, 2% active;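 note: potency is the fitted concentration of half-maximal effect; 0% = DMSO wells and -100% = cell-free medium wells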
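% activity derives from luminescence (CellTiter-Glo), normalised to DMSO and no-cell wells. HT-1080-IDH1KD cells, 750/well, had 48 h compound exposure at 37 °C.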
ALOX12 inh: inhibitors of human 12S-lipoxygenase ALOX12 | P18054 | purified 12hLO, xylenol orange hydroperoxide absorbance | Potency, µM (highest dose often 108 µM), inactives show top-dose activity change, negative = inhibition, most hits filed as inhibitors | 580,000 tested, 1.1% active; note: potency is the fitted concentration of half-maximal effect
Target sequence (P18054 whole entry, looked up): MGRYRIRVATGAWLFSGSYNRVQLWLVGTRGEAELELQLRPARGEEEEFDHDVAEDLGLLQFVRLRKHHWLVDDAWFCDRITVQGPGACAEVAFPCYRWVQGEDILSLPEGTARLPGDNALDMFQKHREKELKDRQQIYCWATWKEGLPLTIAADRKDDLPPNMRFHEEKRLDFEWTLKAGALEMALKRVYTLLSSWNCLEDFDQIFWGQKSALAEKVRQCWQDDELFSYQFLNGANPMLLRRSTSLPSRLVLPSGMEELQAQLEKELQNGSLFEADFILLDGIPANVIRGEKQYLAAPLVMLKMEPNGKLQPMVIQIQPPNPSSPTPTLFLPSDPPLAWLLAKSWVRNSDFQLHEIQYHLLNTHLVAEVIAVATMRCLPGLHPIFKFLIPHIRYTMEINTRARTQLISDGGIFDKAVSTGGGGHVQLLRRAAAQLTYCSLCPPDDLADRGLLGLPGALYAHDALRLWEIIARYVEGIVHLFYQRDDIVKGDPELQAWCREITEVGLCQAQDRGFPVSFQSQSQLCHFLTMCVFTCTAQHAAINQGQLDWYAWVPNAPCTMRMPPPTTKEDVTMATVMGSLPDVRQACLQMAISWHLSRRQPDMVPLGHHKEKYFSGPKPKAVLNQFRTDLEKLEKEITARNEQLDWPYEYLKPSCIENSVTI
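Purified human 12hLO (150 nM final) in 25 mM Hepes, 0.01% Triton X-100, pH 7.0 was preincubated 15 min at room temperature with compound. Then 40 uM arachidonic acid was added, 30 min. Hydroperoxide was read by Fe-XO absorbance ratio 573/405 nm.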
HT1080-NT tox: kills 2HG-producing HT-1080-NT fibrosarcoma cells; HT-1080-NT fibrosarcoma viability, CellTiter-Glo ATP luminescence, 48 h; Potency, µM (series often up to 46.1 µM), for the others: at the highest dose activity, negative = less viability, actives largely listed as cytotoxic; 360,000 tested, 1.6% active; AID 686970;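 note: NT is the 2HG producing partner of a matched IDH1 knockdown line; potency is the fitted concentration of half-maximal effect; 0% = DMSO-treated cells and -100% = media-only wells without cells; nearly all actives have a fitted effect of over 55% in size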
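Toxicity toward the 2HG-producing NT line was scored as %Activity, normalised to DMSO and no-cell wells, from CellTiter-Glo luminescence after 48 hours' treatment.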
TDP1 cell noCPT: qHTS for Inhibitors of human tyrosyl-DNA phosphodiesterase 1 (TDP1): qHTS in cells in absence of CPT; DT40 Tdp1-/- hTDP1 cells, no CPT, ATP luminescence, 48 h; Potency, µM (top dose mostly 46.2 µM), without a hit: at the highest dose activity change, negative = growth inhibition, actives largely listed as inhibitors; 420,000 tested, 15% active; note: potency is the fitted concentration of half-maximal effect; nearly all actives have a fitted effect of over 55% in size
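Cells were dispensed at 400 per well, compounds added by pin tool, plates incubated ≥48 hr at 37 °C, then CellTiter-Glo added for 30 min at room temperature before luminescence reading. Line: DT40 Tdp1-/- complemented with hTDP1; camptothecin omitted.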
DT40 TDP1 CPT: DT40-hTDP1 cell growth loss with CPT; chicken DT40 Tdp1-/-;hTDP1 cells + 20 nM CPT, ATP luminescence, 48 h; Potency, µM (doses to about 46.2 µM), without a hit: at the highest dose activity change, negative = growth inhibition, usual class: inhibitors; 420,000 tested, 12% active; note: potency is the fitted concentration of half-maximal effect; nearly all actives have a fitted effect of over 55% in size
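Chicken DT40 Tdp1-/- cells complemented with human TDP1, 400 cells/well, exposed to compounds plus 20 nM camptothecin for at least 48 h at 37 C; viability read as ATP content by CellTiter-Glo luminescence.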
IL1B secr inh: inhibitors of inflammasome signaling (IL-1 beta secretion); 360,000 tested, 4.7% active; THP-1 LPS/ATP IL-1B secretion, AlphaLISA, 16 h; hits give low values; activity change, % at 57.5 µM; in the data active = activity change below about -50%; inconclusive = mostly about -30% to -49%
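THP-1 cells pretreated 1 hr with compounds (up to 57.5 uM final), then stimulated with LPS (250 ng/mL final) plus ATP (1.25 mM final); secreted IL-1B measured by AlphaLISA after 16 hr, decreased signal indicating inhibition.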
* = called active by the depositor; ? = inconclusive; · = not tested or not shown; ! = not active in a repeat; [ ] = remark or other dose. The sample as a whole holds a higher share of hits than the screen did. Unless noted, calls come from the whole dose curve; as a rule, active = well fitted curve in the direction sought with a large enough effect; inconclusive = small, poorly fitted or top-dose-only effect, or another doubt; inactive = no such curve, though single readings can be large; an effect the other way counts as inactive or inconclusive. Unless noted, % is set by controls: 0 for no effect and ±100 for the full control effect.

SMILES | HT1080 IDH1KD tx | ALOX12 inh | HT1080-NT tox | TDP1 cell noCPT | DT40 TDP1 CPT | IL1B secr inh
CC1(C)CCC(c2ccc(Cl)cc2)=C(CN2CCN(c3ccc(C(=O)NS(=O)(=O)c4ccc(N[C@H](CCN5CCOCC5)CSc5ccccc5)c(S(=O)(=O)C(F)(F)F)c4)cc3)CC2)C1 | · | 6%[57.4 µM] | · | 0.32µM* | 0.45µM* | ·
COc1ccccc1C(=O)N(CCN(C)C)c1nc2cc(C)cc(C)c2s1 | 0% | ? | 1% | 26µM* | ? | 0
COc1c(C)cccc1C(=O)Nc1ccc(-c2nc3ccccc3s2)c(Cl)c1 | · | 0% | · | 12µM* | ? | ·
CCCCN(C(=O)c1ccc(S(=O)(=O)N(C)c2ccccc2)cc1)c1c(N)n(CCC)c(=O)[nH]c1=O | -6% | ? | 1% | -19% | -16% | -3
O=[N+]([O-])c1ccc2cccnc2c1 | 3% | -21% | 5% | -12% | 5% | 17
O=C(Nc1ccccc1F)N1CC(=O)N2[C@H](CO)[C@H](c3ccc(Br)cc3)[C@@H]2C1 | · | -7% | · | · | · | ·
Cn1c(=O)c2c(nc(N3CCN(Cc4ccccc4)CC3)n2CCCc2ccccc2)n(C)c1=O | -13% | 467% | ? | 18µM* | 12µM* | 0
CCOC(=O)[C@]12CCCC=C1N(Cc1ccc(Cl)cc1Cl)C(=O)[C@H](CC(=O)NCC1CCCCC1)C2 | ? | -8% | ? | ? | 23µM* | -62*
C/C(=N/O)c1cc2ccc(O)cc2oc1=O | · | -2% | · | · | · | ·
O=C1C2C3C=CC(C3=C(c3ccccc3)c3ccccc3)C2C(=O)N1CCO (configuration not stated) | 0% | 0% | 8% | ? | -28% | -13
O=C(/C=C/c1ccc(Br)cc1)NC(=S)NNC(=O)c1ccco1 | 15µM* | ? | 16µM* | 18µM* | ? | 39
Cc1ccc(-n2ncc3c(Nc4ccc5c(c4)OCCO5)ncnc32)cc1C | · | -22% | · | 18µM* | 21µM* | ·
O=C(COc1ccc([N+](=O)[O-])cc1)Nc1ccc(N2CCN(C(=O)c3ccco3)CC2)cc1 | 10% | 1% | -5% | 5.8µM* | 9.2µM* | -10
COc1ccc(Oc2ccc(/C=C/C(=O)c3ccc(O)cc3)cc2[N+](=O)[O-])cc1 | ? | -4% | 23µM* | 15µM* | ? | -100*
CCC(=O)N1CCN(c2ccc(NC(=O)c3ccc(Br)o3)cc2)CC1 | -13% | -4% | -4% | -14% | -8% | -56*
c1ccc(-c2ccc(C3=Nn4c(nnc4-c4cccs4)SC3)cc2)cc1 | -1% | 182% | -12% | ? | ? | 24
O=C(C1CCCC1)N1CCCCCC1c1nc(-c2ccncc2)no1 (configuration not stated) | · | 2% | · | · | · | ·
C[C@@H](c1ccccc1)N1C[C@H](COCc2ccccc2)Oc2cc(N3CCC[C@@H]3CO)ccc2S1(=O)=O | ? | ? | ? | ? | ? | -12
Cc1ccc(CNC(=O)N(C)C2CCc3nn(CC4CC4)c(=O)n3CC2)cc1 (configuration not stated) | · | 23% | · | · | · | ·
COc1ccc(-c2cc(C(=O)c3c(N)n(C)c(=O)n(C)c3=O)c3ccccc3n2)cc1 | -24% | 1% | -23% | ? | -28% | -2
Cn1c(=O)c2c(nc(N3CCCCCC3)n2CC(O)COc2ccccc2)n(C)c1=O (configuration not stated) | -1% | -18% | -5% | 18µM* | 23µM* | 16
COCC1(c2nc(C3CCOCC3)nn2-c2ccncc2C)CC1 | · | 54% | · | · | · | ·
Nc1nc(N)c(N=Nc2ccc(S(N)(=O)=O)cc2)c(=O)[nH]1 | 0% | 40µM* | 3% | -10% | -5% | 5
CCCC(=O)Nc1ccc(C(=O)N/N=C/c2ccc([N+](=O)[O-])o2)cc1 | 13µM* | -14% | 12µM* | 9.2µM* | 15µM* | 17
COc1ccc(-c2n[nH]c(=S)n2Cc2ccccc2)cc1OC | 0% | ? | 1% | 6% | 8% | 11
SMILES | HT1080 IDH1KD tx | ALOX12 inh | HT1080-NT tox | TDP1 cell noCPT | DT40 TDP1 CPT | IL1B secr inh
CCOc1cc2nc(-c3ccc(OC)c(OC)c3)nc(NCCCN3CCOCC3)c2cc1OC | ? | 0% | ? | 21µM* | ? | -60*
COc1ccc(Cc2nc3ccc(C(=O)N(C)Cc4nccs4)cc3o2)cc1OC | -19% | 0% | -10% | ? | 10µM* | 36
CCc1ccc(C2c3c(-c4ccccc4O)n[nH]c3C(=O)N2Cc2ccncc2)cc1 (configuration not stated) | · | -19% | · | 13µM* | 15µM* | ·
O=C(CCN1C(=O)/C(=C\c2cccs2)SC1=S)Nc1ccc(C(=O)O)cc1 | 0% | ? | 3% | 14% | -5% | 7
CCCCC[C@H]1CN(CCCC)C(=O)[C@@H]1CC(=O)NCc1ccc(OC)cc1 | 11% | 3% | 2% | ? | ? | -21
COc1ccc(NC(=O)c2cc3ccccc3o2)cc1OC | 21% | -5% | ? | -18% | -12% | -16
CN(C)C(=O)C1CN(C(=O)Nc2ccccc2F)CC12CCOCC2 (configuration not stated) | · | -12% | · | · | · | ·
Cc1c(C(=O)c2ccc(F)cc2)c2ccccn2c1CCc1ccccn1 | -20% | ? | -26% | ? | ? | -86*
O=C(CCNS(=O)(=O)c1ccccc1)N1CCC(Cc2ccccc2)CC1 | -14% | 0% | -18% | ? | ? | -50*
S=c1[nH]nc(-c2ccccc2)n1/N=C/c1cccc(Cl)c1 | 0% | -21% | -11% | ? | ? | 18
COc1ccc(-c2cc(C(=O)N3CCN(c4ncccn4)CC3)c3ccccc3n2)cc1OC | -2% | ? | -15% | ? | ? | ?
Cn1c(=O)c2c(nc(CN3CCN(c4ccccc4)CC3)n2Cc2ccccc2Cl)n(C)c1=O | 0% | -21% | 5% | 15µM* | ? | 24
CC1(C)CC2CC(C)(CN2S(=O)(=O)c2ccccc2[N+](=O)[O-])C1 (configuration not stated) | 0% | 365% | -20% | 21µM* | 21µM* | -4
O=C(Nc1ccc(F)cc1)C1CC(=O)N(c2n[nH]c3cccc(F)c23)C1 (configuration not stated) | · | 34% | · | · | · | ·
C[N+]1(CC(=O)c2ccc(Oc3ccc(C(=O)C[N+]4(C)CCOCC4)cc3)cc2)CCOCC1 | · | · | · | -18% | -12% | ·
Cc1ccccc1CN1C2=NCCCN2c2ccccc21 | -27% | 1% | -6% | 18µM* | 18µM* | -16
CCOc1ncccc1C(=O)N1CCN(CC(=O)Nc2ccccc2Cl)CC1 | · | 46% | · | · | · | ·
COc1ccc2[nH]c(C(=O)N3CCN4CCS(=O)(=O)N(C5CC5)C(=O)C4C3)cc2c1 (configuration not stated) | · | 22µM* | · | · | · | ·
CCOc1ccc(C(C(=O)NCC2CCCO2)N(Cc2ccccc2)C(=O)c2snc(C(N)=O)c2N)cc1 (configuration not stated) | -3% | 7% | 7% | ? | ? | 6
O=C(Cn1c(=O)[nH]c(=O)c2ccccc21)Nc1cccc2cccnc12 | · | 5% | · | · | · | ·
N#Cc1ccccc1COC(=O)c1cccc(OC(F)F)c1 | · | -25% | · | · | · | ·

Screening results (PubChem BioAssay)
